# In PubChem BioAssay (EPA / NIEHS):
# Values joined by “and” are separate entries in the source; they are usually repeats but may differ in a detail not shown here. Equal values may be shown once. Where a structure was tested more than once in an assay, its records may differ in their call. Active and inactive are the calls of the source. The calls were made as follows: active = hit-call score of the fitted dose curve at least 0.9, where 1 is the maximum; inactive = score below 0.9.
# Assay: BSK_3C_Proliferation: Cell Proliferation Assessment in the BioMAP Diversity Plus: 3C Assay (AID 2283006);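 as to AC50: potency may reflect either rise or fall in cell number versus DMSO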
# Conditions: primary human endothelial cells (HUVEC)
# Protocol: BSK_3C is a cell-based, multiplexed-readout assay that uses umbilical vein endothelium, a human vascular primary cell, with measurements taken at 24 hours after chemical dosing in a 96-well plate.BSK_3C_Proliferation is an assay component measured in the BSK_3C assay. It measures 0.1% sulforhodamine related to cell proliferation using Sulforhodamine staining technology.Data from the assay component BSK_3C_Proliferation was analyzed into 1 assay endpoint. This assay endpoint, BSK_3C_Proliferation, was analyzed with bidirectional fitting relative to DMSO as the negative control and baseline of activity. Using a type of viability reporter, measures of total protein for gain or loss-of-signal activity can be used to understand the viability at the cellular-level. Furthermore, this assay endpoint can be referred to as a secondary readout, because this assay has produced multiple assay endpoints where this one serves a viability function. To generalize the intended target to other relatable targets, this assay endpoint is annotated to the cell cycle intended target family, where the subfamily is proliferation.
# The levels of cell surface (or secreted, indicated by the prefix "s") biomarker endpoints were measured by ELISA. Overt cytotoxicity to cells in confluent adherent cultures (all systems other than the BT system) was assessed by measuring total protein levels using sulforhodamine B (SRB) staining in parallel cultures at the time of biomarker measurements, indicated as SRB endpoints. For proliferation assays for adherent cell types, individual cell types are cultured at sub-confluence and relative cell numbers quantified by SRB staining at time points optimized for each system (48 h: 3C and CASM3C systems; 72 h: BT and HDF3CGF systems; 96 h: SAg system). SRB was performed by staining cells with 0.1% SRB after fixation with 10% TCA and reading wells at 560 nm.Viability and proliferation of PBMC (T cells) was quantified by Alamar Blue reduction for the SAg and BT systems. For PBMC viability (referred to as PBMC Cytotoxicity within the assay endpoint names), cells were plated (75,000/well in a 96-well plate) and then chemical samples added for 1 h before addition of activators, SEB and TSST-1 (20 ng/mL final concentration each). Cells were incubated for 90 h. Then, Alamar Blue (20 uL/well) (Invitrogen, Cat DAL1100) was added for 6 h, and the plates were read with a fluorescence microplate reader at 546/580 nm (excitation/emission). For PBMC proliferation, cells were plated and activated as above but incubated for only 16 h prior to addition of Alamar Blue. Plates were read after 6 h.
Structure (SMILES),outcome,AC50
OCC(O)CC(F)(F)C(F)(F)C(F)(F)C(F)(F)F (stereo not given),inactive,
C=CC(=O)OCC(F)(F)C(F)(F)C(F)(F)C(F)(F)C(F)(F)C(F)(F)C(F)(F)C(F)F,,20.8 µM (active) and 24.1 µM (active)
CCOC(=O)CC(=O)C(F)(F)C(F)(F)F,inactive,
NC(=O)C(F)(F)C(F)(F)C(F)(F)F,inactive,
CC(C)(C)c1cc(CCC(=O)NCCCCCCNC(=O)CCc2cc(C(C)(C)C)c(O)c(C(C)(C)C)c2)cc(C(C)(C)C)c1O,inactive,
FC(F)(F)C(F)(F)C(F)(F)C(F)(F)C(F)(F)C(F)(F)C(F)(F)CCI,inactive,
O=C(O)C(F)(F)C(F)(F)C(F)(F)OC(F)(F)F,inactive,
Cc1cc(C)c(O)c(C(C)(C)C)c1,,20 µM (active)
O=C1c2c(O)ccc(Nc3ccc(CCO)cc3)c2C(=O)c2c([N+](=O)[O-])ccc(O)c21,,20 µM (active)
OCCCC(F)(F)C(F)(F)C(F)(F)C(F)(F)C(F)(F)C(F)(F)C(F)(F)C(F)(F)F,,7.56 µM (active) and 9.56 µM (active)
CO[Si](C)(CCC(F)(F)C(F)(F)C(F)(F)C(F)(F)C(F)(F)C(F)(F)F)OC,inactive,
CC1=CC2C3C=CC(C3)C2C1C (stereo not given),inactive,
O=C=Nc1cccc2c(N=C=O)cccc12,inactive,
O=C1C=CC(=O)N1c1ccc(Cc2ccc(N3C(=O)C=CC3=O)cc2)cc1,,3.52 µM (active)
OCC(F)(F)C(F)(F)C(F)(F)C(F)(F)C(F)(F)C(F)(F)CO,inactive,15.6 µM (active)
NS(=O)(=O)C(F)(F)C(F)(F)C(F)(F)C(F)(F)C(F)(F)C(F)(F)F,,28.9 µM (active) and 49.6 µM (active)
NC(=O)C(F)(F)C(F)(F)C(F)(F)C(F)(F)C(N)=O,inactive,
Cc1cc(O)c(C(C)(C)C)cc1C(C)(C)C,,2.36 µM (active)
O=C(O)CCC(F)(F)C(F)(F)C(F)(F)C(F)(F)C(F)(F)C(F)(F)C(F)(F)F,inactive,
OCC(F)(F)C(F)(F)C(F)(F)C(F)(F)C(F)(F)C(F)(F)C(F)(F)C(F)(F)CO,,30 µM (active) and 44.6 µM (active)

Structure (SMILES),outcome,AC50
COC(F)(C(F)F)C(F)(F)F (stereo not given),inactive,
O=C(O)C(F)(F)C(F)(F)C(F)(F)C(F)(F)C(F)(F)C(F)(F)C(F)F,inactive,
O=C(O)C(F)(F)OC(F)(F)C(F)(F)OC(F)(F)C(F)(F)OC(F)(F)F,inactive,
O=C(Cl)C(F)(F)C(F)(F)C(F)(F)C(F)(F)C(F)(F)C(F)(F)C(F)(F)F,inactive,
CCN(CC)c1ccc2c(c1)Oc1cc(N(CC)CC)ccc1C21OC(=O)c2ccccc21,,5.03 µM (active)
NC(=O)C(F)(F)C(F)(F)C(F)(F)C(F)(F)C(F)(F)C(F)(F)C(F)(F)F,inactive,
FC(F)(F)C(F)(F)C(F)(F)CC1CO1 (stereo not given),inactive,
NCC(F)(F)C(F)(F)C(F)(F)C(F)(F)C(F)(F)C(F)(F)F,inactive,
O=C(F)C1(F)C(F)(F)C(F)(F)C(F)(F)C(F)(F)C1(F)F,inactive,
Cc1ccc(S(=O)(=O)C(I)I)cc1,,0.593 µM (active)
OCC(O)CC(F)(F)C(F)(F)C(F)(F)C(F)(F)C(F)(F)C(F)(F)C(F)(F)C(F)(F)F (stereo not given),inactive,
O=S(=O)(O)CCC(F)(F)C(F)(F)C(F)(F)C(F)(F)F,inactive,
Cc1cnccn1,inactive,
O=C=NCc1cccc(CN=C=O)c1,inactive,
O=C(Cl)C(F)(F)C(F)(F)C(F)(F)C(F)(F)C(F)(F)C(F)(F)F,inactive,
CCN=C1C=CC(=C(c2ccc(N(CC)CC)cc2)c2ccc(N(CC)CC)cc2)c2ccccc21,,888 nM (active) and 871 nM (active)
CCN(CC)c1ccc(C=O)cc1,inactive,
CC(C)CCCC(C)CCO (stereo not given),,30.4 µM (active)
OCC(F)(F)C(F)(F)C(F)(F)CO,inactive,
